Assay outcomes as filed in PubChem.
Methyltransferases = Primary Screen for Target Class Profiling of Small Molecule Inhibitors of Methyltransferases; purified enzyme, MTase-Glo SAH luminescence; active compounds read low; 25,000 compounds, 3.9% hits; calls only at 40 µM; call rule not given here
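Each enzyme was assayed with SAM and its substrate. SAH formation detected by MTase-Glo luminescence; single-point 40 uM screen[…].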
Starred values were filed as active, the others as inactive; ! = not confirmed by another sample. The sample as a whole holds a higher share of hits than the screen did. On the % scale 0 is the no-effect control and ±100 the full control effect.

What do the screens show for `Cc1ccc(NC(=O)Cn2c(=O)oc3cc(S(=O)(=O)N4CCCC4)ccc32)cc1C`?
Methyltransferases: inactive

What do the screens show for `CC(C)C[C@H](CO)Nc1nc(S[C@@H](C)c2ccccc2)nc2nc(N)sc12`?
Methyltransferases: active

Results for NC1(Cc2ccc(Cl)cc2)CCN(c2ncnc3[nH]ccc23)CC1 ?
Methyltransferases: active

How did NS(=O)(=O)OC[C@@H]1C[C@@H](n2ccc3c(N[C@H]4CCc5ccccc54)ncnc32)C[C@@H]1O do in these assays?
Methyltransferases: active

What do the screens show for `CC1(C(=O)NC2CCCCCCC2)Cn2c(cc3sccc32)C(=O)N1CCCN1CCOCC1` (stereo unspecified)?
Methyltransferases: inactive

What do the screens show for `Cc1ccc(Cn2c(=O)c3ccc(C(=O)NC(C)C)cc3n3c(=O)n(CC(N)=O)nc23)cc1`?
Methyltransferases: inactive

What do the screens show for `O=C(O)CC(CCc1ccccc1)OC1OC(CO)C(O)C(O)C1O` (stereo unspecified)?
Methyltransferases: active

How did Cc1ccc(N(C)C(=O)Cn2c(=O)oc3cc(S(=O)(=O)N4CC(C)CC(C)C4)ccc32)cc1 (stereo unspecified) do in these assays?
Methyltransferases: inactive

Results for CCN1C(=O)c2cc(-c3ccc(OC)cc3)nn2CC1(C)C(=O)NCc1ccccc1OC (stereo unspecified) ?
Methyltransferases: inactive

Results for CC(C)n1nc(OC(C)(C)C(=O)Nc2ccccn2)c2cc(CN3CCOCC3)ccc21 ?
Methyltransferases: inactive

Results for Cc1cccc(N2C(=O)c3ccc(-c4ccco4)n3CC2(C)C(=O)NC2CCCC2)c1C (stereo unspecified) ?
Methyltransferases: inactive

What do the screens show for `CCc1ccc(CN2C(=O)c3c(C(=O)OC)ncn3CC2(C)C(=O)NC2CCCC2)cc1` (stereo unspecified)?
Methyltransferases: inactive

What do the screens show for `c1ccc(-c2nnc([C@H]3CCN(C4CCC4)C3)o2)cc1`?
Methyltransferases: inactive

What do the screens show for `Fc1ccccc1-c1noc(NCCc2ccc(Cl)cc2)n1`?
Methyltransferases: inactive

What do the screens show for `COc1ccc(-c2cc(C(O)C3CCCCN3)c3ccccc3n2)cc1` (stereo unspecified)?
Methyltransferases: inactive

How did CN1CCCN(CC(=O)N2CCCC(c3ccc(C(=O)O)cc3)C2)CC1 (stereo unspecified) do in these assays?
Methyltransferases: inactive

How did CCCCN1C(=O)c2cc3ccccc3n2CC1(C)C(=O)NC1CCCCC1 (stereo unspecified) do in these assays?
Methyltransferases: inactive

What do the screens show for `CCCn1c(=O)c2ccc(C(=O)NC(C)CC)cc2n2c(=O)n(CC(=O)Nc3ccc(C)c(F)c3)nc12` (stereo unspecified)?
Methyltransferases: inactive

What do the screens show for `CCCCCc1ccc(/C=C/C(=O)Nc2cc(Cl)ccc2C(=O)O)cc1`?
Methyltransferases: active

Results for Cc1ccc(CCNC(=O)c2ncn3c2C(=O)N(C2CC2)C(C)(C(=O)NCc2ccc(F)cc2)C3)cc1 (stereo unspecified) ?
Methyltransferases: inactive

Results for COc1ccc(NC(=O)c2ncn3c2C(=O)N(C2CC2)C(C)(C(=O)NC2CCCC2)C3)c(OC)c1 (stereo unspecified) ?
Methyltransferases: inactive

Results for Nc1nc2c(cnn2CCc2ccccc2)c2nc(-c3ccco3)nn12 ?
Methyltransferases: active

Results for Brc1cccc(-c2nnn3c2nc(NC2CCCC2)c2ccccc23)c1 ?
Methyltransferases: inactive

Results for COc1cccc(CN2C(=O)c3cc4ccccc4n3CC2(C)C(=O)NCCCOC(C)C)c1OC (stereo unspecified) ?
Methyltransferases: inactive

Results for COCCCN1C(=O)c2c(C(=O)OC)ncn2CC1(C)C(=O)NC1CCCCCC1 (stereo unspecified) ?
Methyltransferases: inactive

How did O=C(NCCc1ccc(Cl)cc1)c1ccc2c(=O)[nH]c3c(C(=O)NC4CCCC4)sc(=S)n3c2c1 do in these assays?
Methyltransferases: active

How did Cc1ccc(NS(=O)(=O)c2cc3[nH]c(=O)[nH]c3cc2C)cc1F do in these assays?
Methyltransferases: inactive

Results for CN1C(=O)c2cc(C(=O)NCc3cccc(Cl)c3)nn2CC1(C)C(=O)NCc1ccccc1 (stereo unspecified) ?
Methyltransferases: inactive

What do the screens show for `COC(=O)c1cc2n(n1)CC(C)(C(=O)NC1CCC(C)CC1)N(Cc1ccc(C)cc1)C2=O` (stereo unspecified)?
Methyltransferases: inactive

What do the screens show for `CN1C[C@@H]2CC[C@H](CC1=O)N2C(=O)c1cnn2cc(CCO)cnc12`?
Methyltransferases: inactive

What do the screens show for `CCCn1c(=O)c2ccc(C(=O)NC3CCCCC3)cc2n2c(=O)n(CC(=O)NC3CCCCC3)nc12`?
Methyltransferases: inactive

Results for Cc1nc2c3ccccc3n3c(CCCC(=O)N4CCN(c5ccc(F)cc5)CC4)nnc3n2n1 ?
Methyltransferases: inactive

How did CC1(C(=O)NC2CCCCCCC2)Cn2c(cc3occc32)C(=O)N1CCc1ccc(Cl)cc1 (stereo unspecified) do in these assays?
Methyltransferases: inactive

Results for CCOc1ccc(N(C(=O)C2CCCCC2)S(=O)(=O)c2ccc3c(c2)n(C)c(=O)n3C)cc1 ?
Methyltransferases: inactive

How did CCOCCCNC(=O)C1c2c(n(C)c3ccccc23)SCC(=O)N1Cc1ccc(C)cc1 (stereo unspecified) do in these assays?
Methyltransferases: inactive

What do the screens show for `CCC(C)NC(=O)c1ccc2c(=O)n(CC(C)C)c3nn(Cc4ccccc4Cl)c(=O)n3c2c1` (stereo unspecified)?
Methyltransferases: inactive

What do the screens show for `CCCn1c(=O)c2ccc(C(=O)NC(C)C)cc2n2c(=O)n(Cc3cccc(OC)c3)nc12`?
Methyltransferases: inactive

What do the screens show for `COc1cc(NC(=O)Cn2nc3n(CC(C)C)c(=O)c4ccccc4n3c2=O)cc(OC)c1`?
Methyltransferases: inactive

Results for CCCn1c(=O)c2ccc(Cl)cc2n2c(=O)n(CC(=O)c3ccc(Br)cc3)nc12 ?
Methyltransferases: inactive

What do the screens show for `CC(C)Cn1c(=O)c2ccc(C(=O)NC(C)C)cc2n2c(=O)n(Cc3ccccc3)nc12`?
Methyltransferases: inactive

Results for O=c1[nH]c2ccc(S(=O)(=O)NCc3cccnc3)cc2[nH]1 ?
Methyltransferases: inactive

How did COc1ccccc1NC(=O)Cn1nc2n(CC(C)C)c(=O)c3ccccc3n2c1=O do in these assays?
Methyltransferases: inactive

How did NC(=O)c1ccccc1Nc1ccnc(Nc2cccc(O)c2)n1 do in these assays?
Methyltransferases: active

Results for CC(C)NC(=O)c1ccc2c(=O)n(C)c3nn(CC(=O)Nc4ccccc4)c(=O)n3c2c1 ?
Methyltransferases: inactive

Results for CNC(=O)c1ccc2c(C(=Nc3cccc(CN(C)C)c3)c3ccccc3)c(O)[nH]c2c1 ?
Methyltransferases: active

How did Cc1noc(C)c1-c1cc2c(cc(C)n2C)c(N2CCN(c3ccccn3)CC2)n1 do in these assays?
Methyltransferases: inactive

How did N#CC(=C(\N)Sc1ccccc1N)/C(C#N)=C(/N)Sc1ccccc1N do in these assays?
Methyltransferases: active

How did CC1(C(=O)NC2CCCCCC2)Cn2nc(-c3ccco3)cc2C(=O)N1Cc1cccs1 (stereo unspecified) do in these assays?
Methyltransferases: inactive

How did COc1ccc(C(=O)Cn2nc3n(C)c(=O)c4ccc(C(=O)NC5CCCCC5)cc4n3c2=O)cc1 do in these assays?
Methyltransferases: inactive

What do the screens show for `COC(=O)c1cc2n(n1)CC(C)(C(=O)NC1CCCCC1)N(c1cc(Cl)ccc1C)C2=O` (stereo unspecified)?
Methyltransferases: inactive
